Screens deposited in PubChem by several laboratories.
Only some compounds are listed: those with a hit (about 1.5% of all), similar ones and a draw of the others.
NTR1 ag = agonists of human NTR1, primary screen, imaging, U2OS cells, beta-arrestin-GFP, high content; activation, % at 20 µM; 330,000 tested, 0.17% active; AID 493036, 2011; NTR1-U2OS beta-arrestin-GFP spot imaging, agonist mode; Neurotensin receptor type 1 (Homo sapiens), P30989;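 active = activation at or above 40% of the spot to cytoplasm intensity ratio, with at least 20 cells analyzed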;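 note: 0% = DMSO without peptide and 100% = 100 nM NTR1 peptide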
Target sequence (P30989 whole entry, looked up): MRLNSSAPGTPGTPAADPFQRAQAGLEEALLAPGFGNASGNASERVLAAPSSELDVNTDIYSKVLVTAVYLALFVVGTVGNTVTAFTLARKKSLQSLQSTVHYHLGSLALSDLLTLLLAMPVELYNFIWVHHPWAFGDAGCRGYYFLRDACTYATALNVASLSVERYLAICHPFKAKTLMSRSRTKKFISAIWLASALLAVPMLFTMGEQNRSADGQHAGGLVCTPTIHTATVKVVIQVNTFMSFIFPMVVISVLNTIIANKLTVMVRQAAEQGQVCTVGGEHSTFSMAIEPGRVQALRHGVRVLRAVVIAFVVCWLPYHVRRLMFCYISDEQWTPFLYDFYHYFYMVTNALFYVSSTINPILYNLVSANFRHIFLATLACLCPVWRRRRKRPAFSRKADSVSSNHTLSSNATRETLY
V-ATPase pH = regulators of yeast V-ATPase proton pumping, primary screen, pHLuorin cytosolic pH fluorescence | 350,000 tested, 0.37% active | S. cerevisiae | response, % at 10 µM; in the data active = response mostly above about 7.3%, no sharp cut-off; inactive = mostly below about 5.4%; note: actives read high
CRFBP-R2 agonist = agonists of CRF-BP/CRF-R2 complex, primary screen, cell-based, HEK293, calcium dye fluorescence, uHTS; CRF-binding protein / CRF receptor 2 complex (human); calcium dye fluorescence (FLIPR); percent of saturating CRF peptide response; activation, % at 13.2 µM; 350,000 tested, 0.46% active; AID 588473, 2011;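 active = activation of at least 50%, plus an integration ratio under a set limit after plate pattern correction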;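 note: plate controls were neutral control wells without compound for no effect and CRF at EC100 for full effect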
CRFBP-R2 block = antagonists of CRF-BP/CRF-R2 complex, primary screen, cell-based, HEK293, calcium dye fluorescence, uHTS. CRF-induced calcium fluorescence. inhibition, % at 11.8 µM. 350,000 tested, 0.59% active. AID 588475, 2011;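 active = inhibition of the ligand-induced calcium signal above about 50% at the single tested concentration, limit read from the data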
V-ATPase pH SP = yeast V-ATPase proton pumping modulators, confirmation, S. cerevisiae, pH-sensitive GFP, second cherry-pick. 980 tested, 2% active. AID 602197, 2012. S. cerevisiae pHLuorin cytosolic pH, V-ATPase proton transport. shares compounds with V-ATPase pH. response, % at 10 µM; in the data active = response above about 24%;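 note: plate controls were vehicle wells for no effect and positive control wells for full effect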
Active calls of the source: *; · = no result given.

SMILES | NTR1 ag | V-ATPase pH | CRFBP-R2 agonist | CRFBP-R2 block | V-ATPase pH SP
COc1cc(-c2csc(N3CCOCC3)n2)cc(OC)c1OC | -2 | -1 | -1 | 14 | ·
Nc1nnc(SCCCC(=O)c2ccc(Br)cc2)s1 | 0 | 1 | -1 | -12 | ·
C=CCOc1c(Br)cc(CNn2c(C)n[nH]c2=S)cc1OC | 0 | -4 | 0 | -8 | ·
Cc1ccc(C)c(OCc2ccc(C(=O)Nc3ccc([N+](=O)[O-])cn3)o2)c1 | 0 | 9.9* | -1 | 18 | 5
CCc1c(C#N)c(=O)[nH]c(=O)n1-c1ccccc1 | -1 | 10.0* | -1 | 7 | -1
CCOC(=O)c1ccccc1NC(=O)COC(=O)c1cc([N+](=O)[O-])ccc1N1CCOCC1 | 5 | -2 | 0 | 17 | ·
CC1CN(C(=O)CN2C(=O)NC3(CCCCCCC3)C2=O)CC(C)O1 (stereo unspecified) | -2 | -2 | 0 | -4 | ·
COc1cc(CNC(C)(C)CO)ccc1OCC(=O)NC(C)(C)C | 2 | -3 | 5 | 19 | ·
CS(=O)(=O)N1Cc2ccccc2CC1C(=O)OCC(=O)NCCc1ccc(S(N)(=O)=O)cc1 (stereo unspecified) | 0 | 12* | 3 | 14 | 1
O=C(Nc1ccc([N+](=O)[O-])cc1)c1ccccc1F | 0 | 15* | -3 | -12 | 2
O=C(OCc1ccccc1Cl)c1cccnc1Cl | -1 | 9.5* | 1 | 7 | 1
COc1ccc(CC(=O)Nn2c(-c3ccccc3)nc3ccccc3c2=O)cc1 | 1 | -3 | 2 | -5 | ·
COc1cccc(C2=NOC(C(=O)Nc3ccc(C(C)=O)cc3)C2)c1 (stereo unspecified) | 1 | 13* | -1 | 0 | 4
COc1ccc(-c2nn(C)c(=O)c3ccccc23)cc1NC(=O)Cn1nc(C)c2ccccc2c1=O | 1 | 9.9* | -1 | 3 | 0
O=C(NN=C1CCCCCCC1)c1ccc(F)cc1 | 0 | 1 | -1 | -1 | -4
O=C(CCCSc1nnc(SCCCC(=O)c2ccc(F)cc2)s1)c1ccc(F)cc1 | 1 | -3 | 4 | 11 | 1
NNC(=O)CNc1ccccc1Cl | 1 | 8.4* | -1 | 6 | 3
CCc1cc(=O)oc2cc(OCC(=O)NC3CC(C)(C)NC(C)(C)C3)ccc12 | 1 | 2 | 0 | -2 | ·
Nc1nc2c(nnn2Cc2ccc(Cl)c(Cl)c2)c(=O)[nH]1 | · | 5 | 2 | -2 | ·
FC(F)(F)c1nc(SCc2ccccc2)n[nH]1 | 0 | 1 | 0 | -4 | ·
COc1cccc(NC(=O)C(OC(=O)/C=C/c2ccc3c(c2)OCO3)c2ccccc2)c1 (stereo unspecified) | 2 | 11* | 6 | -9 | 0
COC(=O)c1ccccc1NC(=O)CN1CCCCC1 | 0 | 12* | -1 | -7 | 1
CC(C)(C)C(C(=O)n1cccc1C#N)c1ccccc1 (stereo unspecified) | 1 | 1 | 0 | -2 | ·
C=CCOc1ccc(CNn2c(C)n[nH]c2=S)cc1OC | -1 | 10.0* | -2 | -7 | 1
COc1ccc(-c2c(C)n([O-])c3c([n+]2=O)CCCC3)cc1 | 0 | 10* | 0 | 4 | 8
SMILES | NTR1 ag | V-ATPase pH | CRFBP-R2 agonist | CRFBP-R2 block | V-ATPase pH SP
COc1cc(CNn2cn[nH]c2=S)ccc1OCC(=O)NC(C)(C)C | 0 | 8.9* | -2 | 16 | -3
Nc1nnc(SCCCC(=O)c2ccc(F)cc2)s1 | 2 | 0 | 1 | 0 | -4
O=C(CCN1C(=O)C2C3CC(C(Br)C3Br)C2C1=O)OCC(=O)c1cccc([N+](=O)[O-])c1 (stereo unspecified) | -1 | -3 | 7 | -8 | ·
Clc1ccc(Cc2ccccn2)cc1 | 0 | 2 | 0 | 4 | ·
Cc1[nH]c(C)c(S(=O)(=O)N(Cc2ccccc2)C(C)(C)C)c1C(=O)N1CCCC1 | 0 | 10* | 0 | 18 | 3
COC(=O)Cc1csc(NC(=O)CSc2nncn2C)n1 | 0 | · | 2 | -7 | ·
Cc1csc(NC(=O)CSc2nncn2C)n1 | 0 | 13* | 1 | -6 | -2
Cc1noc(C)c1CN1C(=O)c2ccccc2C1=O | 0 | -1 | -1 | 2 | ·
NC(=O)c1ccccc1O | -1 | 5 | 0 | 17 | ·
CC(C)C[C@H](NC(=O)OC(C)(C)C)C(=O)N[C@@H](CO)[C@H](O)[C@@H]1C[C@@H]1C(=O)NC1CCCCC1 | 0 | 26* | 1 | 3 | 2
Cc1[nH]c2ccccc2c1C(=O)C(=O)NC1CC(=O)N(c2ccc(F)cc2)C1 (stereo unspecified) | 0 | 0 | 1 | -13 | ·
CC(=O)N/C(=C\c1ccccc1)C(=O)N1CCOCC1 | -1 | 10* | -3 | 4 | 2
O=C(Cn1cnc2ccccc2c1=O)Nc1ccc(N2CCOCC2)cc1 | 0 | 4 | 2 | -10 | ·
Clc1ccccc1OCCCOc1cccc2cccnc12 | 2 | 12* | 2 | -12 | 20
CCN(CC)c1ccc(S(=O)(=O)N2CCCCC2)cc1NC(=O)CSCc1c(C)noc1C | · | 10* | 0 | 8 | -3
O=C(OCc1c(Cl)cccc1Cl)c1cccnc1Cl | -2 | -2 | -2 | 0 | ·
O=C(CCN1C(=O)/C(=C\c2cccs2)SC1=S)Nc1ccccn1 | 3 | 6.2* | 6 | -30 | -3
Cc1nnc(SCC(=O)N2CCC(Cc3ccccc3)CC2)n(N)c1=O | 0 | 13 | 2 | -20 | ·
CCC(CC)c1nnc(NC(=O)Oc2ccccc2)s1 | -1 | 17* | -1 | 5 | 3
CC(CN1CCOCC1)OC(=O)Cc1ccc(Cl)cc1 (stereo unspecified) | 0 | 11* | -2 | 6 | 2
COC(C(=O)Nc1c(F)cccc1F)c1ccccc1 (stereo unspecified) | 3 | 10* | 0 | 1 | -7
O=C(C/C(=N/O)c1ccccc1O)C(F)F | 0 | 26* | 1 | -4 | -2
CC(C)(C)c1ccc(-c2nnc(SCC(=O)NC3CC3)o2)cc1 | -2 | 1 | -1 | -4 | ·
CCC(=O)Nc1cc(-c2nn(C)c(=O)c3ccccc23)ccc1OC | -2 | -2 | 2 | 15 | ·
CC1CC(C)CN(C(=O)CN2C(=O)NC3(CCCCCC3)C2=O)C1 (stereo unspecified) | -1 | 12* | -2 | -4 | 3
CS(=O)(=O)N1Cc2ccccc2CC1C(=O)OCC(=O)NCc1ccccc1 (stereo unspecified) | 1 | -2 | -2 | 7 | ·
O=C(O)CCCC(=O)N1N=C(c2ccccc2)CC1c1cccs1 (stereo unspecified) | 1 | 0 | -1 | -6 | ·
c1ccc(Cn2nnnc2CN2CCN(Cc3ccc4c(c3)OCO4)CC2)cc1 | -1 | 6.8* | 1 | 22 | 1
CC(C)=CCc1c(O)cc(O)c2c1OC(c1ccc(O)cc1)CC2=O (stereo unspecified) | 6 | 0 | -1 | 10 | ·
